PubChem BioAssay AID1159580 (chemical genetic matrix, 2015)
In all, about 5,500 compounds went through this assay and about 2,000 (36%) were called active. Another 18% or so got no clear call; they are omitted. Cut-off read from the data, not from the text of the source: active = normalized growth mostly below about 0.91 (no sharp cut-off); inconclusive = no clear call, values can overlap the other calls; inactive = mostly above about 0.92. Some of the results follow.

Experiment: chemical genetic growth profiling, strain panel (AID 1159580);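 note: tested at 20 µM; growth read once vehicle control cultures reached saturation at 30 °C; 1 = growth at the plate median or of vehicle wells; lower values mean less growth of the strain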
Conditions: S. cerevisiae deletion strains, growth OD

Measured: normalized growth

CCCN(CCc1ccccc1)C1CCc2c(O)cccc2C1 (centres undefined)
inactive: locus YAL013W, strain DEP1, hits give low values 0.992 | locus YAL040C, strain CLN3, hits give low values 1.02 | locus YCL061C, strain MRC1 (second series), hits give low values 1 | locus YDR363W, strain ESC2, hits give low values 1.02 | locus YER002W, strain NOP16, hits give low values 1 | locus YGR229C, strain SMI1, hits give low values 0.988 | locus YJR075W, strain HOC1, hits give low values 1 | locus YMR263W, strain SAP30, hits give low values 1 | locus YMR307W, strain GAS1, hits give low values 0.997 | locus YNL153C, strain GIM3, hits give low values 0.957 | locus YNL175C, strain NOP13, hits give low values 1 | locus YNL224C, strain SQS1, hits give low values 1.01 | locus YOR083W, strain WHI5 (second series), hits give low values 1.02 | locus YPL055C, strain LGE1, hits give low values 0.973
